Values joined by “and” are separate entries in the source; they are usually repeats but may differ in a detail not shown here. Equal values may be shown once. Results filed as inconclusive are left out. For some assays here: Results with a measured potency or affinity are listed apart. Some compounds were tested as several samples or in several runs, with calls that do not always agree. Active and inactive are the calls of the source. Unless noted, how the calls were made is not given here.
How the values were obtained:
[1] = antimalarial activity against Dd2 strain (AID 2302;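 active means growth inhibition above 50% at the single 2 µM test dose, taken to imply half-maximal potency below 2 µM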;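 further: 0% = DMSO untreated growth and 100% = chloroquine plus artemisinin killed control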); conditions: P. falciparum Dd2 in RBCs, LDH growth readout, 72 h; at 2 µM; stronger effect = higher value
[2] = human hepatoma cell viability loss – ATP luminescence, cytotoxicity control for P. falciparum antimalarial project, primary screen (AID 2303;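 active means inhibition above 50%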;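 further: 0% = DMSO wells and 100% = digitonin-killed cells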); conditions: HepG2 viability, 24-48 h, at 10 µM, stronger effect = higher value
[3] = molecular target: L-lactate dehydrogenase (Plasmodium falciparum (isolate CDC / Honduras)) (UniProt Q27743); assay: PfLDH activity inhibition – cell lysate, 3D7 strain, counter-screen for P. falciparum growth inhibition project (AID 2304);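 further: 0% = vehicle and 100% = reference inhibitor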; conditions: P. falciparum 3D7 crude extract, LDH APAD/NBT absorbance; at 2 µM; stronger effect = higher value
[4] = inhibition of 3D7 malaria parasite growth – strain 3D7 (AID 2306);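 further: 0% = DMSO wells and 100% = chloroquine plus artemisinin control wells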; conditions: P. falciparum 3D7 erythrocytic growth, LDH absorbance, 72 h; at 2 µM; stronger effect = higher value
[5] = molecular target: Calcium-dependent protein kinase 1 (Plasmodium falciparum (isolate 3D7)) (UniProt P62344); assay: PfCDPK1 kinase inhibitors, biochemical, TCAMS library (AID 1159585; cut-off not given, nearly all actives have IC50 up to about 0.98 µM;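 further: inhibitors leave more ATP so luminescence rises with inhibition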); conditions: recombinant PfCDPK1, Kinase-Glo ATP depletion luminescence
[6] = molecular target: Plasmodium falciparum protein kinase 6 (PK6, PF3D7_1337100) (UniProt Q8IDW1); assay: PfPK6 kinase inhibitors, biochemical, TCAMS library (AID 1159586); conditions: recombinant PfPK6, Kinase-Glo ATP depletion luminescence
[7] = molecular target: Protein kinase 7 (PK7), Plasmodium falciparum 3D7 (PF3D7_0213400) (UniProt Q7YTF7); assay: inhibition of Plasmodium PK7 catalytic activity – biochemical, TCAMS antimalarial set, Kinase-Glo luminescence (AID 1159587); conditions: recombinant PfPK7, Kinase-Glo ATP depletion luminescence
[8] = molecular target: Calcium-dependent protein kinase 4 (Plasmodium falciparum (isolate 3D7)) (UniProt Q8IBS5); assay: PfCDPK4 kinase inhibitors, biochemical, TCAMS library (AID 1159588; cut-off not given, nearly all actives have IC50 up to about 0.91 µM); conditions: recombinant PfCDPK4, Kinase-Glo ATP depletion luminescence
[9] = viability loss in pontine glioma line – cell-based, SU-DIPG-XVII, MIPE5.0, CellTiter-Glo, qHTS, dose response (AID 1347060; cut-off not given, nearly all actives have AC50 up to about 26 µM;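 on AC50: cells exposed to compound for 48 hours before viability readout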); conditions: CellTiter-Glo ATP luminescence
[10] = viability loss in pontine glioma line – cell-based, SU-DIPG-XIII, MIPE4.0, CellTiter-Glo, qHTS, dose response (AID 1347061; cut-off not given, nearly all actives have AC50 up to about 37 µM;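 further: cells exposed to compound for 48 hours before readout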); conditions: CellTiter-Glo ATP luminescence
[11] = viability loss in pontine glioma line – cell-based, JHH-DIPG-1, MIPE4.0, CellTiter-Glo, qHTS, dose response (AID 1347062; cut-off not given, nearly all actives have AC50 up to about 27 µM;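 on AC50: cells exposed to compound for two days before readout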); conditions: JHH-DIPG-1 viability, CellTiter-Glo ATP luminescence
[12] = viability loss in pontine glioma line – cell-based, SU-DIPG-IV, MIPE4.0, CellTiter-Glo, qHTS, dose response (AID 1347063; cut-off not given, nearly all actives have AC50 up to about 30 µM;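 further: compound exposure lasted 48 hours before the viability readout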); conditions: CellTiter-Glo ATP luminescence
[13] = viability loss in pontine glioma line – cell-based, SU-DIPG-XIII, MIPE5.0, CellTiter-Glo, qHTS, dose response (AID 1347064; cut-off not given, nearly all actives have AC50 up to about 23 µM;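 on AC50: cells exposed to compound for 48 hours before the viability read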); conditions: CellTiter-Glo ATP luminescence
[14] = viability loss in pontine glioma line – cell-based, SU-DIPG-XXV, MIPE5.0, CellTiter-Glo, qHTS, dose response (AID 1347065; cut-off not given, nearly all actives have AC50 up to about 26 µM;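 further: cells exposed to compound for 48 hours before ATP readout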); conditions: CellTiter-Glo ATP luminescence
[15] = JHH-DIPG-1 glioma cell viability, MIPE5.0 library, CellTiter-Glo luminescence, qHTS (AID 1347067; cut-off not given, nearly all actives have AC50 up to about 26 µM;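 further: cells exposed to compound for 48 hours before readout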); conditions: JHH-DIPG-1 glioma viability, CellTiter-Glo ATP luminescence
[16] = growth inhibition of DIPG cells – cell-based, MIPE5.0 library, qHTS (AID 1347068; cut-off not given, nearly all actives have IC50 up to about 30 µM;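 on IC50: cells exposed to compound for 48 hours before viability readout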); conditions: SU-DIPG-XXV viability
[17] = viability loss with induced miR-34 in A549 – imaging, A549 dox-inducible miR-34, nuclei and caspase counts, primary screen (AID 1347080;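 active means compounds whose cell count with miR-34 switched on is under 0.7 times the count with it off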); conditions: A549 miR-34 inducible, Hoechst nuclei count, 48 h
[18] = MELAS cybrid and Rieske KO viability enhancers – cell-based, MELAS cybrids, Rieske KO mouse fibroblasts, CellTiter-Glo, primary screen (AID 1508586;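 active means mean z-score across replicates of 1.96 or higher in either the MELAS or the Rieske mutant cell line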;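 further: z relative to plate mean and SD of compound and empty wells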); conditions: low glucose
[19] = chitosan synthesis blockers in C. neoformans – flow cytometry, Cibacron Brilliant Red staining (AID 1347148); conditions: Cryptococcus neoformans chitosan, stronger effect = lower value; at 10 µM unless noted;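 further: compound exposure lasted three days at 37 degrees C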
[20] = P. berghei load reduction in hepatocytes – cell-based, HepG2, luciferase luminescence, HepG2 viability, primary screen (AID 624349; in the data active means parasite load remaining mostly below about 12%, no sharp cut-off; inactive means mostly above about 10%;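 further: 100% = mean of DMSO negative control wells on the same plate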); conditions: P. berghei liver stage in HepG2, luciferase luminescence, concentration not given here; parasite load remaining: stronger effect = lower value; viability: measured here: HepG2 viability without parasites
[21] = tested on: Aerobactin synthetase IucA (Klebsiella pneumoniae); assay: inhibition of K. pneumoniae IucA enzyme – biochemical, Tocris library, absorbance (AID 1345561); conditions: purified IucA enzyme assay, absorbance (OD) read-out; stronger effect = lower value;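 tested at 8 µM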;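 further: 100% = enzyme without compound and 0% = no enzyme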
[22] = galactose survival enhancers in mitochondrial complex I cybrids – cell-based, galactose medium, ATP luminescence, primary screen (AID 1645843;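 active means z-score of at least 1.8 in each of two replicates, scored against plate mean and spread of sample wells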;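 further: positive z means more ATP and so rescue of galactose-driven cybrid death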); conditions: complex I mutant cybrid cells, 72 h, stronger effect = higher value
[23] = growth inhibition of DIPG cells – cell-based, MIPE4.0 library, CellTiter-Glo luminescence, qHTS (AID 1347066; cut-off not given, nearly all actives have AC50 up to about 30 µM;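 further: cells exposed to compound for 48 hours before readout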); conditions: SU-DIPG-VI viability, CellTiter-Glo ATP luminescence
[24] = molecular target: NAD(+) hydrolase SARM1 (Homo sapiens) (UniProt Q6SZW1); assay: blocking NAD cleavage by SARM1 SAM-TIR – cell lysate, NAD-Glo luminescence (AID 1508614;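 active means compound whose remaining NAD level is above about 45 nM, limit read from the data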); conditions: SAM-TIR HEK293T lysate NADase, at 1 µM, stronger effect = higher value
[25] = molecular target: Mitogen-activated protein kinase 7 (Homo sapiens) (UniProt Q13164); assay: Gal4-ERK5 driven luciferase induction – cell-based, HTS, primary screen (AID 1508626;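 active means luciferase signal above three times the same-plate solvent-only control wells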;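 further: luciferase driven by Gal4-ERK5 fusion binding five Gal4 sites before minimal TATA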); conditions: HeLa Gal4-ERK5 transactivation, 18 h, at 5 µM, stronger effect = higher value
[26] = stronger effect = lower value, cell number ratio, induced over uninduced
[27] = measured here: relative caspase fold change +Dox/-Dox
[28] = measured here: total cells with miR-34 induction, stronger effect = lower value
[29] = measured here: total cells without miR-34 induction
[30] = MELAS cybrid survival, CellTiter-Glo 48 h, stronger effect = higher value
[31] = Rieske KO mouse fibroblast survival, CellTiter-Glo 72 h

Plasmodium falciparum protein kinase 6 (PK6, PF3D7_1337100), sequence (Q8IDW1 1-305): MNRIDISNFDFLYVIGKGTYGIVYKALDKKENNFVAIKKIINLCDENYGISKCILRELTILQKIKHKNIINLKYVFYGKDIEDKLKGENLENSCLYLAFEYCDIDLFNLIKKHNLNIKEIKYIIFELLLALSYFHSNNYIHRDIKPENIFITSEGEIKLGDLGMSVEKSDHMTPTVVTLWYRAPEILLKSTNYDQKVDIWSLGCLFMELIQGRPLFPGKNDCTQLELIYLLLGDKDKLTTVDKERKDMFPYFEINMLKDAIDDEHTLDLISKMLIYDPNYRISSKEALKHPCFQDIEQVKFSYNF
Calcium-dependent protein kinase 4 (Plasmodium falciparum (isolate 3D7)), sequence (Q8IBS5 whole entry, looked up): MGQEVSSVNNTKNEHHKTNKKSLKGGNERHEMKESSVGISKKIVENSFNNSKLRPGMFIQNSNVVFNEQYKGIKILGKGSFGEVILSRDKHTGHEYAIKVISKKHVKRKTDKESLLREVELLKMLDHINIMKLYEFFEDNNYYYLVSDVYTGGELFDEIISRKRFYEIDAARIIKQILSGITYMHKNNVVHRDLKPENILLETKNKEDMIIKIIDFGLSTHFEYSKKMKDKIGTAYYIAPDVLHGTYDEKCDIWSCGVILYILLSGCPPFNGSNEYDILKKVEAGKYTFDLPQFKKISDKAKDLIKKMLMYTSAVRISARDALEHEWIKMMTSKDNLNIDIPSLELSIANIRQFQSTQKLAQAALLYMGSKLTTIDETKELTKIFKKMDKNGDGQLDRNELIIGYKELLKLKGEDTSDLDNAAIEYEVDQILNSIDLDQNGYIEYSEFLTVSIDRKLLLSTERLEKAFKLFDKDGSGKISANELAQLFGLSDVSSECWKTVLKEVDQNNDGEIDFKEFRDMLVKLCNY
L-lactate dehydrogenase (Plasmodium falciparum (isolate CDC / Honduras)), sequence (Q27743 whole entry, looked up): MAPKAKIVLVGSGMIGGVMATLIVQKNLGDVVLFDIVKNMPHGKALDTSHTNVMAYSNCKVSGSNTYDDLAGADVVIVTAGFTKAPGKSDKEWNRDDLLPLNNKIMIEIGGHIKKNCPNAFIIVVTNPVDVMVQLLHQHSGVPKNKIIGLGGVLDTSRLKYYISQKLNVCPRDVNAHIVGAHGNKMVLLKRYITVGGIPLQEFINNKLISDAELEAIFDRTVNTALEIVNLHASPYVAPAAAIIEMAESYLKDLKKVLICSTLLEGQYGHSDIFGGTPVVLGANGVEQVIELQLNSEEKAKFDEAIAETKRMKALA
Protein kinase 7 (PK7), Plasmodium falciparum 3D7 (PF3D7_0213400), sequence (Q7YTF7 1-343): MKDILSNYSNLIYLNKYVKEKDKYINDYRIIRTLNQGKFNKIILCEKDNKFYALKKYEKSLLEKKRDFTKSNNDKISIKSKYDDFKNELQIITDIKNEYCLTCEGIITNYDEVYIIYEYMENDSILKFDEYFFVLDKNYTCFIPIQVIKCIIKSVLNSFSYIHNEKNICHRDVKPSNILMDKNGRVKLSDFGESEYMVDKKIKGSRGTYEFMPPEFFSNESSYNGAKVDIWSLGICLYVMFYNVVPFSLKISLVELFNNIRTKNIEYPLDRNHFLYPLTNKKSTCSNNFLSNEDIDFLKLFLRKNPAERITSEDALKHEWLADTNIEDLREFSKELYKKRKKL
Calcium-dependent protein kinase 1 (Plasmodium falciparum (isolate 3D7)), sequence (P62344 whole entry, looked up): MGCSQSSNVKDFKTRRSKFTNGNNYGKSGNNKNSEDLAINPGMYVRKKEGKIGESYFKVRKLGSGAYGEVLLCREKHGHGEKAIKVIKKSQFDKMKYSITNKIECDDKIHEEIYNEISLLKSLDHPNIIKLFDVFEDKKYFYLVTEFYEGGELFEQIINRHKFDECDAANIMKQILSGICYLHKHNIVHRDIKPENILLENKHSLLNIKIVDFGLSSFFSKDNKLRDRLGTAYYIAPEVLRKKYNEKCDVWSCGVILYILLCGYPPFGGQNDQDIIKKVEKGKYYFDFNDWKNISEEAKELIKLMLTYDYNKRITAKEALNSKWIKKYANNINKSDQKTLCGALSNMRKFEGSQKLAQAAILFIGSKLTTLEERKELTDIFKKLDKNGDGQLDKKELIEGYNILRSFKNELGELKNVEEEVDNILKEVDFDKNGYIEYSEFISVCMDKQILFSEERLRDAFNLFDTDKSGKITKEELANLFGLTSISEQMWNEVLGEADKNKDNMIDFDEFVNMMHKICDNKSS
Mitogen-activated protein kinase 7 (Homo sapiens), sequence (Q13164 whole entry, looked up, the tested form may be a part): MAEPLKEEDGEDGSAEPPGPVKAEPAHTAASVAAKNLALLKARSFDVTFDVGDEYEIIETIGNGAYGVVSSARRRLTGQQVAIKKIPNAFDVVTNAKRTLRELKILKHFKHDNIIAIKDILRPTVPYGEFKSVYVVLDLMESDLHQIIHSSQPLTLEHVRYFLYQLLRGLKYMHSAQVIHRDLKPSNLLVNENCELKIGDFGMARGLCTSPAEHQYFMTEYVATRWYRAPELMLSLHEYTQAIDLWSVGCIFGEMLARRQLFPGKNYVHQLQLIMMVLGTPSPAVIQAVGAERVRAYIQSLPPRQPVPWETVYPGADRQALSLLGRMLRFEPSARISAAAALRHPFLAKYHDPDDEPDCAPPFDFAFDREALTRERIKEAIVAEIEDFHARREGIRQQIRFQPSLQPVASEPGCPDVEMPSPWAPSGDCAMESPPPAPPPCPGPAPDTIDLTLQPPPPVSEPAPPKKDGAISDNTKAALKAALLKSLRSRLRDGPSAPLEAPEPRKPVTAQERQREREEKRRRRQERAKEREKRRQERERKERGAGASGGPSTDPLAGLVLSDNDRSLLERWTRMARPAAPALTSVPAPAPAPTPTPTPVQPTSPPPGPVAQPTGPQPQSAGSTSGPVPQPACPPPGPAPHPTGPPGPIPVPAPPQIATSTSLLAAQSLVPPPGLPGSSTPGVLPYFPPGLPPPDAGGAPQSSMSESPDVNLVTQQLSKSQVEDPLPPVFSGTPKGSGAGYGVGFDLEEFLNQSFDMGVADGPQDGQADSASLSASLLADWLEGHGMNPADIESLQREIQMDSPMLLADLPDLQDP
NAD(+) hydrolase SARM1 (Homo sapiens), sequence (Q6SZW1 whole entry, looked up, the tested form may be a part): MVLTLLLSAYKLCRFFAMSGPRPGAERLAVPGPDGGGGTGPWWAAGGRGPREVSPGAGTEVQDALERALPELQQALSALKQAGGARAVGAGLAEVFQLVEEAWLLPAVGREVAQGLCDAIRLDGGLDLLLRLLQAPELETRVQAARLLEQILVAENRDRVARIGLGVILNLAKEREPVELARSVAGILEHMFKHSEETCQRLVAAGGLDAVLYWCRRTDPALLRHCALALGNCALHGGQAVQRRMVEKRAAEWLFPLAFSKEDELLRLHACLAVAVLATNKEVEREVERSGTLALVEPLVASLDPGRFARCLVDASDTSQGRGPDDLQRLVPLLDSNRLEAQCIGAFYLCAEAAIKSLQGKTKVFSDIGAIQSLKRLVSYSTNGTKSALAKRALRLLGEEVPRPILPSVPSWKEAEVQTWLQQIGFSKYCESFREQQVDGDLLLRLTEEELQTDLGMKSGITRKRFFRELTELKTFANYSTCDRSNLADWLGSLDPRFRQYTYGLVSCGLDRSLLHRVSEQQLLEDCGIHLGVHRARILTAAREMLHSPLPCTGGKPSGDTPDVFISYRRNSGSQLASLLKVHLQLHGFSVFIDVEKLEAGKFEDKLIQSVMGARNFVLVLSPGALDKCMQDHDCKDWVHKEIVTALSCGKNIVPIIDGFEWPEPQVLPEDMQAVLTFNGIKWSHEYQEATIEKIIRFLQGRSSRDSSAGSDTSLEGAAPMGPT

CCS(=O)(=O)Nc1ccc2[nH]c(O)c(C(=Nc3ccc(CN4CCCCC4)cc3)c3ccccc3)c2c1
growth inhibition [1]: 74% (active)
inhibition [2]: 53% (active)
inhibition [3]: 6% (inactive)
growth inhibition [4]: 87% (active)
outcome [5]: inactive
outcome [6]: inactive
outcome [7]: inactive
outcome [8]: inactive
AC50 [9]: 263 nM (active)
AC50 [10]: 662 nM (active)
AC50 [11]: 5900 nM (active)
AC50 [12]: 5900 nM (active)
AC50 [13]: 263 nM (active)
AC50 [14]: 83.3 nM (active)
AC50 [15]: 742 nM (active)
IC50 [16]: 468 nM (active)
fold change [17, 26]: 1 (inactive)
fold change [17, 27]: 0.435
cell count [17, 28]: 720
cell count [17, 29]: 718
z-score [18, 30]: 0.158 (inactive)
z-score [18, 31]: -2.81

CCCCSc1c(CNCCCCCCNCc2ccc3ccccc3c2SCCCC)ccc2ccccc12
growth inhibition [1]: 62% (active)
inhibition [2]: 99% (active)
inhibition [3]: -9% (inactive)
growth inhibition [4]: 93% (active)
outcome [5]: inactive
outcome [6]: inactive
outcome [7]: inactive
outcome [8]: inactive

CCOc1ccc(-c2nc3ccc(-c4nc5ccc(N6CCN(C)CC6)cc5[nH]4)cc3[nH]2)cc1
growth inhibition [1]: 99% (active)
inhibition [2]: 16% (inactive)
inhibition [3]: 1% (inactive)
growth inhibition [4]: 100% (active)
outcome [5]: inactive
outcome [6]: inactive
outcome [7]: inactive
outcome [8]: inactive
fold change [17, 26]: 1.13 (inactive)
fold change [17, 27]: 0.41
cell count [17, 28]: 805
cell count [17, 29]: 711
fold fluorescence [19]: 1.62 [at 110.5 µM] (inactive)

COc1ccc(Cl)cc1NC(=O)Nc1cc(C)nc2ccccc12
growth inhibition [1]: 99% (active)
inhibition [2]: 10% (inactive)
inhibition [3]: -3% (inactive)
growth inhibition [4]: 101% (active)
parasite load remaining [20]: 55.8% (inactive)
viability [20]: 153%
outcome [5]: inactive
outcome [6]: inactive
outcome [7]: inactive
outcome [8]: inactive
remaining activity [21]: 102% (inactive)
fold change [17, 26]: 0.905 (inactive) and 1.03 (inactive)
fold change [17, 27]: 0.387 and 0.813
cell count [17, 28]: 6720 and 4040
cell count [17, 29]: 7420 and 3920
z-score [18, 30]: -0.407 (inactive)
z-score [18, 31]: 0.602
z-score [22]: -0.645 (inactive)

Cc1cc(N[C@@H](Cc2ccccc2)C(=O)NCCc2ccccc2)nc(NCCc2ccc(F)cc2)n1
growth inhibition [1]: 89% (active)
inhibition [2]: 9% (inactive)
inhibition [3]: 2% (inactive)
growth inhibition [4]: 99% (active)
outcome [5]: inactive
outcome [6]: inactive
outcome [7]: inactive
outcome [8]: inactive

Cc1cc(NCC2CCN(CC3CCCCC3)C2)nc(Nc2ccc(Br)cc2)n1 (centres undefined)
growth inhibition [1]: 78% (active)
inhibition [2]: -2% (inactive)
inhibition [3]: 0% (inactive)
growth inhibition [4]: 101% (active)
outcome [5]: inactive
outcome [6]: inactive
outcome [7]: inactive
outcome [8]: inactive

COc1cc2c(cc1S(=O)(=O)c1ccc(NC(=O)c3cc4ccccc4s3)cc1)CCN(C)CC2
growth inhibition [1]: 88% (active)
inhibition [2]: 21% (inactive)
inhibition [3]: 2% (inactive)
growth inhibition [4]: 100% (active)
outcome [5]: inactive
outcome [6]: inactive
outcome [7]: inactive
outcome [8]: inactive

COc1ccc(Cl)cc1S(=O)(=O)Nc1cccc(CCN2CCC(N3CCCCC3)CC2)c1
growth inhibition [1]: 9% (inactive)
inhibition [2]: 33% (inactive)
inhibition [3]: 4% (inactive)
growth inhibition [4]: 101% (active)
outcome [5]: inactive
outcome [6]: inactive
outcome [7]: inactive
outcome [8]: inactive

Cc1cnc(N)c(/C=C/c2cncc(C(=O)NCCc3ccc(Cl)cc3Cl)c2)c1
growth inhibition [1]: 100% (active)
inhibition [2]: 2% (inactive)
outcome [5]: inactive
outcome [6]: inactive
outcome [7]: inactive
outcome [8]: inactive

CC(=O)N/N=C/[C@H](CCc1ccccc1)NC(=O)[C@H](CC(C)C)NC(=O)c1ccc(OCCN2CCOCC2)cc1
growth inhibition [1]: 87% (active)
inhibition [2]: 4% (inactive)
inhibition [3]: -9% (inactive)
growth inhibition [4]: 96% (active)
outcome [5]: inactive
outcome [6]: inactive
outcome [7]: inactive
outcome [8]: inactive

N#Cc1cccc(NC(=O)Nc2ccc(-c3cccc(-c4nc5ccc(F)cc5[nH]4)c3)cc2)c1
growth inhibition [1]: 100% (active)
inhibition [2]: 64% (active)
inhibition [3]: 4% (inactive)
growth inhibition [4]: 102% (active)
outcome [5]: inactive
outcome [6]: inactive
outcome [7]: inactive
outcome [8]: inactive

C=C[C@H]1CN2CC[C@H]1C[C@H]2[C@H](O)c1ccnc2ccc(OC)cc12
growth inhibition [1]: 99% (active) and 22% (inactive) and 79% (active)
inhibition [2]: 13% (inactive) and -12% (inactive) and -6% (inactive)
inhibition [3]: -4% (inactive) and -7% (inactive)
growth inhibition [4]: 100% (active) and 97% (active) and 99% (active)
parasite load remaining [20]: 49.1% (inactive)
viability [20]: 193%
outcome [5]: inactive
outcome [6]: inactive
outcome [7]: inactive
outcome [8]: inactive
outcome [9]: inactive
outcome [11]: inactive
outcome [12]: inactive
outcome [13]: inactive
outcome [14]: inactive
outcome [23]: inactive
outcome [15]: inactive
outcome [16]: inactive
fold change [17, 26]: 0.942 (inactive)
fold change [17, 27]: 0.791
cell count [17, 28]: 9260
cell count [17, 29]: 9830
z-score [18, 30]: -0.0548 (inactive)
z-score [18, 31]: 1.17
remaining NAD [24]: 10 nM (inactive)
luciferase signal [25]: 140 AU (inactive)
z-score [22]: -0.735 (inactive)

CC1(C)C(=O)NC2=C1C(=O)C(=O)c1ccccc12
inhibition [2]: -8% (inactive)
inhibition [3]: 1% (inactive)
growth inhibition [4]: 93% (active)
outcome [5]: inactive
outcome [6]: inactive
outcome [7]: inactive
outcome [8]: inactive
remaining activity [21]: 80.1% (inactive)
fold change [17, 26]: 0.672 (active)
fold change [17, 27]: 1.77
cell count [17, 28]: 1170
cell count [17, 29]: 1740
z-score [22]: -0.705 (inactive)

COc1ccc(NC(=O)c2cc(-c3ccc(NC(C)=O)cc3)cnc2N)cc1
growth inhibition [1]: 5% (inactive)
inhibition [2]: 10% (inactive)
inhibition [3]: 4% (inactive)
growth inhibition [4]: 98% (active)
outcome [5]: inactive
outcome [6]: inactive
outcome [7]: inactive
outcome [8]: inactive

CC(C)(C)c1ccc(CN2CCC(NC(=O)c3ccc(-c4ccccc4Cl)s3)CC2)cc1
growth inhibition [1]: 29% (inactive)
inhibition [2]: 36% (inactive)
inhibition [3]: 4% (inactive)
growth inhibition [4]: 84% (active)
outcome [5]: inactive
outcome [6]: inactive
outcome [7]: inactive
outcome [8]: inactive

NC1=NC(c2ccccc2)(c2cccc(O)c2)C(=O)N1CCCc1ccccc1 (centres undefined)
growth inhibition [1]: 38% (inactive) and 93% (active)
inhibition [2]: -2% (inactive)
inhibition [3]: -2% (inactive) and 4% (inactive)
growth inhibition [4]: 85% (active) and 98% (active)
outcome [5]: inactive
outcome [6]: inactive
outcome [7]: inactive
outcome [8]: inactive

From PubChem BioAssay
